The panel holds about 83,000 compounds, 20% with a hit somewhere; the sample as a whole holds those more often.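 Interpretation: 100, growth as untreated; towards 0, rising growth inhibition; 0, no net growth; 0 to -100, cell death. Compounds scoring below 10 were considered active.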 Unmarked numbers belong to inactive results. Calls of active or inactive are those of the source.
Each molecule was assayed on SK-MEL-28 melanoma (assay: NCI-60 one-dose screen, 48 h (100 = growth as untreated, 0 = no growth, -100 = all killed)). Settings: 10 µM unless noted.

For C#CCOc1cccc(Nc2ncnc3ccc(NC(=O)CCl)cc23)c1, the growth was -17.2% (active).
For Clc1ccc(Nc2nnc(COc3ccccc3)c3ccccc23)cc1, the growth was 4.73% (active).
For CN(C)CCCC1(c2ccc(F)cc2)OCc2cc(-c3cccc4[nH]ccc34)ccc21 (configuration not stated), the growth was -86% (active).

In order of falling growth:
1. CC(C)n1cnc2c(=S)nc[nH]c21  131%
2. Cc1ccc(C(C(N)=O)C(C(N)=O)c2ccccc2)cc1 (configuration not stated)  123%
3. C1=C(N2CCCC2)CCC1  110%
4. Cc1cc(=O)[nH]c2c(C#N)cnn12  105%
5. COc1ccc(C(=S)N2CCN(c3ccccc3Cl)CC2)cc1OC  103%
6. COc1cc(-c2nc(SCCC(C)C)nc(Nc3ccccc3Cl)c2C#N)cc(OC)c1OC  98.8%
7. CCCCCOc1ccc(C(=O)/C(Br)=C/C(=O)O)cc1  87.4%
8. Brc1ccc2[nH]cc(-c3nonc3-c3c[nH]c4ccccc34)c2c1  77.6%
9. CCOC(=O)CNP(=O)(OC[C@@H](Cc1ccccc1)NC(=O)c1cc2ccccc2s1)Oc1ccccc1 (some centres not stated)  77%
10. CCOc1ccc(NC(=O)CSc2oc(-c3ccccc3)nc2S(=O)(=O)c2ccc(F)cc2)cc1  72.6%
11. N#CC1=C(N)Oc2c(sc3c(F)cccc23)C1c1ccc(F)cc1 (configuration not stated)  64%
12. Cc1ccc(C2=Nc3c(N)ncnc3NC(c3ccc4c(c3)OCO4)C2)cc1 (configuration not stated)  58%
13. COc1cc2c(c(OC)c1OC)-c1ccc(OC)c(=O)cc1[C@@H](NC(=O)CCl)CC2  47%
14. Cc1cc(Cl)ccc1NC(=O)c1cc2ccccc2cc1O  41.6%
